MCF10A rereplic: induces DNA re-replication in MCF 10a normal breast cells; MCF 10A DNA re-replication, Hoechst nuclear intensity, 48 h; Potency, µM (highest dose often 46.1 µM), without a hit: at the highest dose activity, positive = re-replication, most hits filed as activators; 350,000 compounds, 2.9% hits; also: potency is read from the fitted curve at half-maximal effect; % of control where 0% means no effect; nearly all actives have a fitted effect of over 50% in size
SW480 rerep: DNA re-replication induction in SW480 cells; AID 624297; SW480 DNA re-replication, Hoechst DNA content imaging, 48 h; 340,000 compounds, 1.8% hits; Potency, µM (titrated, usually from 46.1 µM), for inactives: top-dose re-replication activation, usual class: activators; also: potency is read from the fitted curve at half-maximal effect; % of control where 0% means no effect; nearly all actives have a fitted effect of over 55% in size
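Readout is total intensity of Hoechst-stained nuclei, excited at 405 nm and collected at 500-530 nm. Compound treatment lasted 48 hr at 37 C in 5% CO2 before staining.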
TDP1 cell noCPT: qHTS for Inhibitors of human tyrosyl-DNA phosphodiesterase 1 (TDP1): qHTS in cells in absence of CPT; DT40 Tdp1-/- hTDP1 cells, no CPT, ATP luminescence, 48 h; Potency, µM (titrated, usually from 46.2 µM), without a hit: top-dose activity change, negative = growth inhibition, usual class: inhibitors; 420,000 compounds, 15% hits; AID 686978, 2013; also: potency is read from the fitted curve at half-maximal effect; % is scaled to controls: 0 for no effect and ±100 for the full control effect; nearly all actives have a fitted effect of over 55% in size
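Readout: luminescence from CellTiter-Glo after 30 min in the dark at RT. Cells: DT40 Tdp1-/- with stable hTDP1, 400/well. Exposure: compounds alone, ≥48 hr, 37 °C.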
DT40 TDP1 CPT: growth inhibition of DT40 Tdp1-/-;hTDP1 cells with camptothecin (screen for TDP1 inhibitors); chicken DT40 Tdp1-/-;hTDP1 cells + 20 nM CPT, ATP luminescence, 48 h; Potency, µM (top dose mostly 46.2 µM), for inactives: at the highest dose activity change, negative = growth inhibition, actives largely listed as inhibitors; 420,000 compounds, 12% hits; AID 686979; also: potency is read from the fitted curve at half-maximal effect; % is scaled to controls: 0 for no effect and ±100 for the full control effect; nearly all actives have a fitted effect of over 55% in size
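Chicken DT40 Tdp1-/- cells stably complemented with human TDP1 were seeded at 400 cells/well in medium containing 20 nM camptothecin, exposed to pin-transferred compounds, and grown at 37 °C for at least 48 hr. Viability was read as ATP luminescence.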
IL1B secr inh: inhibitors of inflammasome signaling (IL-1 beta secretion) | THP-1 LPS/ATP IL-1B secretion, AlphaLISA, 16 h; active compounds read low | activity change, % at 57.5 µM | 360,000 compounds, 4.7% hits | AID 743279; in the data active = activity change below about -50%; inconclusive = mostly about -30% to -49%; also: % is scaled to controls: 0 for no effect and ±100 for the full control effect
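Secreted IL-1B measured by AlphaLISA bead assay after 16 h compound exposure of THP-1 cells; compounds (final up to 57.5 uM) added 1 h before LPS (250 ng/mL) and ATP (1.25 mM) stimulation; lower signal means less secretion.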
Chronic BCR inh: chronic active BCR signaling inhibition | 340,000 compounds, 0.05% hits | Potency, µM (doses to about 46.1 µM), without a hit: at the highest dose activity change, negative = inhibition, hits mostly inhibitors | ABC-DLBCL IkBa-CBG/CBR reporter, luminescence ratio, 4 h; active = well fitted inhibition curve with a large enough effect in the signal ratio, with a control signal flat, not every such curve was filed as active; inconclusive = small, poorly fitted or top-dose-only effect, or effect the other way, or a change in a side signal; the % refers to the signal ratio;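 also: potency is read from the fitted curve at half-maximal effect; plate controls were basal doxycycline-induced cells for no effect and cells given 10 µM MG132 for full effect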
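Concentration-response series (up to 46 uM) were applied to TMD8 dual-reporter cells for 4 h at 37C with doxycycline. Green/red ratio, after filter-overlap correction, defined %Activity; red signal alone was normalised to basal cells and zero luminescence.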
The depositor's hits bear a star; ? = inconclusive; / = no result given. This is a sample that favours compounds with a hit; in the whole collection about 19% have one here. Unless noted, calls follow the shape of the dose curve; as a rule, active = well fitted curve in the direction sought with a large enough effect; inconclusive = small, poorly fitted or top-dose-only effect, or another doubt; inactive = no such curve, though single readings can be large; an effect the other way counts as inactive or inconclusive.

SMILES	MCF10A rereplic	SW480 rerep	TDP1 cell noCPT	DT40 TDP1 CPT	IL1B secr inh	Chronic BCR inh
CN(C)C(=O)c1cccc(COc2ccc(N3C(N)=NC(N)=NC3(C)C)cc2Cl)c1	/	/	0.164µM*	0.0184µM*	7.5	/
CCOC(=O)c1ccc(NC(=O)CN2CCN(C(=O)c3ccco3)CC2)cc1	13.2%	9.6%	-2.8%	-7.1%	0.3	5.4%
CCN1C(=O)[C@H]2[C@@H](c3ccc(SC4CCCCC4)c(OC)c3)N3CCCC[C@@]3(C(=O)OC)[C@H]2C1=O	?	15.4%	23.1µM*	?	0.1	1.7%
CN(C)CCCNC(=O)CC1C[C@H](C(=O)N2CCOCC2)[C@@]2(CCC3CCCC3)c3[nH]c4ccccc4c3CCN2C1=O (some centres not stated)	8.9%	4.7%	-16.3%	-17.4%	9.8	-1.1%
CCN=C1S/C(=C/c2ccc(-c3ccc(F)cc3)o2)C(=O)N1CC	8.2µM*	?	?	-27.6%	-14.3	-2.2%
Cc1cccc(NC(=O)CCc2nnc3ccc(NCc4ccco4)nn23)n1	-5.1%	-11.9%	-3.4%	1.3%	-2.6	-3.6%
COC(=O)c1ccccc1NC(=O)Cn1c(=O)n(CCCC(=O)NCCc2ccc(OC)c(OC)c2)c(=O)c2ccccc21	/	/	-8.1%	-6.4%	/	/
O=C(Nc1cccc(Cl)c1)c1cccc(Oc2ccc([N+](=O)[O-])cc2Cl)c1	?	4.11µM*	?	?	-59.4*	?
CCOC(=O)C1=CCC(c2cccs2)N(S(=O)(=O)c2ccc(C)cc2)C1 (configuration not stated)	/	/	?	?	11.5	/
C=CCN1C(=O)CSC1=Nc1ccc(NC(C)=O)cc1	-7.4%	-8.9%	-5.2%	9.9%	11.0	-1.7%
CCOc1ccc(NC(=O)CSc2cn(CC(=O)N3CCCCCC3)c3ccccc23)cc1	/	/	?	23.1µM*	/	/
CCOCCOc1nc2c(c(=O)n(C)c(=O)n2C)n1Cc1ccc(C)cc1	-0.5%	0.5%	8.2µM*	?	9.8	-9.8%
O=C1N2CCCCC1(Sc1ccccc1)CCC2 (configuration not stated)	/	/	-13.7%	12.9%	15.3	/
Cc1ccc(O)c(NC(=O)CCSc2nc(-c3ccco3)cc(C(F)(F)F)n2)c1	/	/	18.4µM*	?	/	/
O=C(O)c1ccc(COc2ccccc2/C=C2\NC(=O)N(Cc3ccc(F)cc3)C2=O)cc1	5.0%	?	?	0.5%	-0.7	-0.3%
O=C(NCCNC1CCC(c2ccccc2)CC1)c1ccc(F)cc1 (configuration not stated)	1.3%	13.9%	?	?	-69.9*	?
CN(C(=O)CSc1nc2ccc(NC(=O)COc3ccc(F)cc3)cc2s1)c1ccccc1	/	/	4.61µM*	5.8µM*	/	/
C=C(C)Cn1c(SCC#N)nc2ccccc2c1=O	?	0.7%	-20.3%	-4.6%	-3.2	8.6%
CCOc1ccc(C2=Nc3ccccc3C(c3ccc(N4CCOCC4)cc3)=NN2)cc1	16.4µM*	20.6µM*	13µM*	23.1µM*	-12.1	?
CCOC(=O)c1ccc(OCC2c3cc(OC)c(OC)cc3CCN2C(=O)c2ccc(S(=O)(=O)N3CCCC3)cc2)cc1 (configuration not stated)	/	/	?	?	/	-2.1%
O=C(OCC(=O)C12CC3CC(CC(C3)C1)C2)c1ccccc1O	11.1%	1.8%	?	?	1.0	4.3%
CN(C(=O)COC(=O)/C=C/c1ccc(F)cc1)c1c(N)n(Cc2ccccc2)c(=O)[nH]c1=O	0.5%	-67.6%	?	?	1.8	2.6%
Cc1ccc(S[C@@H](CCN2CC[C@H](NC(=O)OCc3ccccc3)CCC2=O)c2ccccc2)cc1	?	9.4%	11.2µM*	23.1µM*	-10.6	0.1%
CCOC(=O)N1CCN(S(=O)(=O)N2CCCC(C(=O)NCCCN3CC(C)CC(C)C3)C2)CC1 (configuration not stated)	-0.5%	-6.1%	21.7%	0.5%	42.6	1.2%
O=C(NCCCCc1ccccc1)C1CC(c2ccccc2C(F)(F)F)=NO1 (configuration not stated)	?	2.6%	?	-4.2%	-4.8	-9.8%
SMILES	MCF10A rereplic	SW480 rerep	TDP1 cell noCPT	DT40 TDP1 CPT	IL1B secr inh	Chronic BCR inh
O=C(OCC(O)C(O)C(O)C(SCc1ccccc1)SCc1ccccc1)c1ccccc1 (configuration not stated)	?	?	?	29.1µM*	-72.4*	/
CC(C)c1ccc(NC(=O)c2ccc3oc(=O)c(S(=O)(=O)c4ccc(F)cc4)cc3c2)cc1	/	/	7.31µM*	?	/	/
CC(C)CN(CCNC(=O)c1cn(C)c2ccc(S(=O)(=O)N3CCCCCC3)cc2c1=O)CC(C)C	/	/	-27.8%	7.4%	/	/
CCCCCCCCN1C(=O)[C@H](CC(=O)NCc2cccc(C(F)(F)F)c2)C[C@@]2(C(=O)OCC)CCCC=C12	/	/	?	?	-52.6*	/
Cc1ccc(C)c(NC(=O)c2ccc(CN3CC(=O)N4CCCCC4C3=O)cc2)c1 (configuration not stated)	/	/	16.4µM*	16.4µM*	/	/
O=[N+]([O-])c1ccc(OC(F)F)c(/C=N/n2cnnc2)c1	0.1%	3.26µM*	6.51µM*	5.8µM*	32.2	1.3%
O=C(O)CCc1ccc(NCc2cccc(Oc3ccccc3)c2)cc1	?	-58.3%	/	/	/	/
Cc1csc(NC(=O)C2(C)CCN2C(=O)C(C)C)c1C#N (configuration not stated)	/	/	8.2µM*	8.2µM*	50.3	/
COc1ccc(CCC(=O)NCc2cccc(C(F)(F)F)c2)cc1	-11.1%	-15.7%	-4.1%	-5.3%	0.0	5.0%
S=c1c2c(nc3nc[nH]n13)CCC2	1.2%	?	20.6µM*	?	8.1	?
CC(NC(=O)CN1C(=O)NC2(CCCCCCC2)C1=O)c1ccccc1 (configuration not stated)	-3.3%	-0.9%	8.4%	7.0%	1.8	0.6%
CC(C)(C)c1ccc(C(=O)NCc2nnc(SCC(=O)NC3CCCCC3)o2)cc1	-0.4%	5.2%	20.6µM*	8.2µM*	-14.9	?
CC1(Oc2ccc(F)cc2)CCN(Cc2ccccc2OC(F)F)C1 (configuration not stated)	/	/	-22.0%	-18.3%	0.0	/
c1ccc(Nc2nc3ccccc3n3nnnc23)cc1	0.9%	0.0%	?	?	57.8	?
COc1cc(C(=O)OCC(=O)NC2CC2)ccc1OCCC(C)C	-3.0%	5.8%	?	-26.7%	22.8	-0.5%
c1cc2c3c(cccc3c1)NC1(CCC3(CC1)Nc1cccc4cccc(c14)N3)N2	?	?	13µM*	9.2µM*	-29.9	?

Assay outcomes (PubChem BioAssay)
